VP16 counter: VP16 counterscreen qHTS for inhibitors of ROR gamma transcriptional activity | Drosophila S2 Gal4-VP16 UAS-luciferase, luminescence, 20 h | Potency, µM (doses to about 53.6 µM), most hits filed as inhibitors | actives 3.5% (n = 310,000) | AID 2546, 2010;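 also: Gal4-VP16 expression switched on by copper sulfate through the metallothionein promoter; nearly all actives have a fitted effect of over 50% in size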
ELG1 DNA repair: qHTS screen for small molecules that inhibit ELG1-dependent DNA repair in human embryonic kidney (HEK293T) cells expressing luciferase-tagged ELG1 | HEK293T ELG1-luciferase reporter, luminescence, 16 h; DNA damage induced by 5-fluorouridine | Potency, µM (series often up to 46.1 µM), hits mostly inhibitors | actives 2.3% (n = 330,000) | AID 504467, 2011; also: nearly all actives have a fitted effect of over 55% in size
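Step one: seed 2,000 cells per well. Step two: pin-transfer compound or DMSO alongside 5-fluorouridine. Step three: incubate 16 hr, 37 °C, 5% CO2. Step four: add ONE-Glo, wait 30 min, read luminescence.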
RORg inh: qHTS for inhibitors of ROR gamma transcriptional activity; Drosophila S2 Gal4-RORgamma UAS-luciferase reporter, 20 h; AID 2551, 2010; Potency, µM (titrated, usually from 53.6 µM), most hits filed as inhibitors; actives 5.4% (n = 310,000); Nuclear receptor ROR-gamma (Mus musculus), P51450; also: nearly all actives have a fitted effect of over 60% in size
Target sequence (P51450 whole entry, looked up, the tested form may be a part): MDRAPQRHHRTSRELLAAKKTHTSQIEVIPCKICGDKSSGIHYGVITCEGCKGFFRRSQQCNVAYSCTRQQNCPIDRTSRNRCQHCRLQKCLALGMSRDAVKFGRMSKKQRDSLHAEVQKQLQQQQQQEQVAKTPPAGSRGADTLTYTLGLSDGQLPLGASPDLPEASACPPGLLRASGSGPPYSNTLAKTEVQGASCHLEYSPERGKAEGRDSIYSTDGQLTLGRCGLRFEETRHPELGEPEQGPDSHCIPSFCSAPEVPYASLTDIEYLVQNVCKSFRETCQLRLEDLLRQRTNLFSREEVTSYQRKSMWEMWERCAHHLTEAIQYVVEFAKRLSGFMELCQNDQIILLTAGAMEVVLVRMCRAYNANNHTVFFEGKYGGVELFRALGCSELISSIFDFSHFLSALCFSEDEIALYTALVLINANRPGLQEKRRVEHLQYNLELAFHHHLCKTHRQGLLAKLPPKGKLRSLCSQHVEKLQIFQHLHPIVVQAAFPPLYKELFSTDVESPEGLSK
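Luminescence from a UAS-regulated Photinus luciferase reporter in stably transfected Drosophila Schneider cells is measured; decreased signal marks ROR gamma inhibition. Fusion expression is induced by 700 uM copper sulfate for 20 hr.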
SW480 rereplic: A quantitative high throughput screen for small molecules that induce DNA re-replication in SW480 colon adenocarcinoma cells | SW480 DNA re-replication, Hoechst DNA content imaging, 48 h | Potency, µM (top dose mostly 46.1 µM), hits mostly activators | actives 1.8% (n = 340,000) | AID 624297, 2012; also: nearly all actives have a fitted effect of over 55% in size
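SW480 cells exposed to compounds for 48 hr at 37 C, 5% CO2, then Hoechst-stained 40 min. Nuclear DNA content imaged by fluorescence scanning (405 nm excitation, 500-530 nm emission); re-replication scored as increased high-intensity nuclei.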
MCF10A rereplic: A quantitative high throughput screen for small molecules that induce DNA re-replication in MCF 10a normal breast cells | MCF 10A DNA re-replication, Hoechst nuclear intensity, 48 h | actives 2.9% (n = 350,000) | Potency, µM (titrated, usually from 46.1 µM), actives largely listed as activators; also: nearly all actives have a fitted effect of over 50% in size
A number is an active result; – = inactive; ? = inconclusive; · = not tested or not shown; ! = a repeat was not active; [ ] = dose if it differs, or a comment. Sampled rows, rich in hits. Any-hit rate of the full collection: about 10%. Calls follow the shape of the dose curve; as a rule, active = well fitted curve in the direction sought with a large enough effect; inconclusive = small, poorly fitted or top-dose-only effect, or another doubt; inactive = no such curve, though single readings can be large; an effect the other way counts as inactive or inconclusive.

SMILES	VP16 counter	ELG1 DNA repair	RORg inh	SW480 rereplic	MCF10A rereplic
COc1ccc(C2=NOC(C(=O)NCc3ccco3)C2)cc1 (configuration not stated)	–	?	–	18µM	6.5µM
COc1ccc(-c2ccc(=O)n(Cc3ccccc3)n2)cc1	–	–	–	–	–
CSC(=S)N/N=C(\C)c1ccccc1	4.5µM	?	0.45µM	?	–
COC(=O)c1ccc(CC(=O)c2c(C)cc(O)cc2O)o1	?	–	11µM	–	–
COc1ccc(C(=O)NCCCn2cccn2)cc1OC1CCN(C(C)=O)CC1	·	–	·	–	–
Cc1ccc2cccc(NC(=S)NC(=O)c3ccn(C)n3)c2n1	5.62µM	?	5.01µM	?	–
Cc1cccc(/C=N/n2c(COc3ccccc3)n[nH]c2=S)c1	?	–	7.1µM	–	–
CC(C)(C)C(=O)Cn1ncc(Br)c(Br)c1=O	–[10 µM]	?	?	7.3µM	5.8µM
Cn1ccsc1=NC(=O)c1ccc(S(C)(=O)=O)c([N+](=O)[O-])c1	–	?	–	16µM	15µM
COc1ccccc1NS(=O)(=O)c1cccc(C(=O)OCC(=O)NC2CC2)c1	·	?	·	?	–
COc1ccc(C(C(=O)NC2CCCC2)N(Cc2cccnc2)C(=O)Cc2cccs2)c(OC)c1 (configuration not stated)	–	–	10µM	–	–
CC(C)C1CC(c2ccccc2)(C(CN)CO)CCO1 (configuration not stated)	–	–	–	–	?
CCOCCn1c(CN(Cc2ccccc2)Cc2ccccc2)nc2c1c(=O)n(C)c(=O)n2C	–	18.4µM	–	–	–
O=[N+]([O-])c1cc(S(=O)(=O)Nc2ccc(Cl)cc2)ccc1N/N=C/c1ccncc1	–	–	–	–	4.1µM
CC1=NOC(=O)/C1=C\c1ccc(-c2cccc(Cl)c2)o1	?	?	?	?	16µM
COCCNC(=O)CCSCc1ccccc1F	–	–	–	?	4.11µM
Nc1ccc(Cc2nc3c(ccc4ccccc43)[nH]2)cc1	–	–	?	–	–
O=C(CCNS(=O)(=O)c1c(Cl)cccc1Cl)N1CCCC1	·	–	·	–	–
COCCCNC(=S)Nc1cc(C)c(C)cc1C	35µM	–	7.1µM	–	–
O=C(CSc1nnc(COc2ccccc2Cl)o1)NC(=O)NCc1ccco1	–	–	–	–	–
C/C(CC(=O)N1CCCC1)=N\NC(=O)c1cc2ccccc2cc1O	?	–	6.3µM	?	–
CC1CCCCN1S(=O)(=O)c1ccc(C(=O)Nc2nnc(C3=COCCO3)o2)cc1 (configuration not stated)	1.3µM	–	0.89µM	?	?
Cc1cccc(Nc2nnc(-c3ccc(N4CCOCC4)c([N+](=O)[O-])c3)c3ccccc23)c1	–	8.2µM	–	–	–
CCCCSCCCNC(=O)CS(=O)Cc1nc(-c2cccc(C)c2)oc1C (configuration not stated)	·	16µM	–[0.365 µM]	–	–
S=c1[nH]nc(C2CCCCC2)n1/N=C/c1ccc(Cl)cc1	7.94µM	–	0.355µM	?	?
SMILES	VP16 counter	ELG1 DNA repair	RORg inh	SW480 rereplic	MCF10A rereplic
CCCn1c(=O)n(C)c(=O)c2c(SCC(=O)Nc3cc(C)on3)nc(C(C)(C)C)nc21	·	8.2µM	·	–	?
Cc1ccccc1NC(=O)CSc1nc2ccccc2c(=O)n1C	11µM	15µM	?	–	–
COc1ccccc1CN1CCC2(CC1)CCN(C(=O)c1csnn1)CC2	–	·	–	·	·
COc1cc(C(=O)Nc2ccc(Nc3ccccc3)cc2)cc(OC)c1OC	–	?	–	–	21µM
COc1ccc(C(=O)N2CCC3(CCCN(c4ccncc4)C3)CC2)cc1	–	·	–	·	·
Cc1ccc(NC(=O)CN(C)C(=O)COc2cc(F)ccc2[N+](=O)[O-])cc1	–	–	–	–	–
Cn1c(=O)c2c(nc(Oc3ccccc3)n2C)n(C)c1=O	–	16µM!	–	–	–
COc1ccccc1N1CCN(S(=O)(=O)c2cc(-c3cc(C)no3)ccc2C(C)C)CC1	–	–	–	?	–
CC(C)n1c(CN(C)Cc2ccccc2)nc2c1c(=O)n(C)c(=O)n2C	1.26µM	4.11µM	?	–	?
CNc1nc(-c2cccs2)cc(C(F)(F)F)c1C#N	–	–	–	5.8µM	18µM
Cc1cccc(C)c1NC(=O)CNC(=O)C(NC(=O)c1ccc(C(C)(C)C)cc1)C(C)C (configuration not stated)	–	5.2µM	?	–	–
Cc1cc(O)c(C)c2sc(N)nc12	–	·	–	·	·
O=C(NCCCO)C(=O)Nc1ccc2c(c1)N(S(=O)(=O)c1cccs1)CCC2	·	–	·	–	–
CCc1ccccc1NC(=O)CN1CCN(C(=O)c2cccc(-n3cnnn3)c2)CC1	·	–	·	–	–
CCOC(=O)N1CCN(C(=O)c2ccc(Cn3c(=S)[nH]c4cc(OCC)c(OCC)cc4c3=O)cc2)CC1	–	?	?	–	–
O=c1oc2c(CN3CCOCC3)c(O)c(Cl)cc2c2c1CCCC2	–	–	11µM	–[9.22 µM]	–
COCCNC(=O)C(=O)N/N=C(\C)CC(=O)Nc1cccc(C(F)(F)F)c1	–	–	–	–	–
O=C(NNc1nc2cc3c(cc2s1)OCO3)c1ccc(F)cc1	?	?	1.3µM	–	–
O=C(OCCN1C(=O)c2cccc3c(N4CCOCC4)ccc(c23)C1=O)c1ccccc1Cl	?	12µM	?	?	–
Cc1cc2ncc(-c3ncc(C(F)(F)F)cc3Cl)cn2n1	10µM	?	7.9µM	–	–
COc1ccc(NC(=O)CN2C(=O)c3ccccc3S2(=O)=O)cc1OC	–	–	–	–	–
COc1cccc(/C=N/NC(=O)c2ccc(CN3c4cccc5cccc(c45)S3(=O)=O)cc2)c1	–	?	–	–	–
COc1cc(C(=O)NCCc2nc3ccccc3n2C)cc(OC)c1OC	–	?	–	–	–
O=[N+]([O-])c1ccc(NN=Cc2ccccc2)nc1	·	·	·	?	–
CCCN1C(=O)C(O)(C2COC(C)(C)CC2=O)c2ccccc21 (configuration not stated)	–	–	–	?	–
COc1ccc(C(C(=O)NC2CCCCC2)N(C(=O)CCl)c2ccc(OC)cc2)cc1 (configuration not stated)	?	?	?	?	18µM
COc1cccc2sc(NN)nc12	22µM	–	13µM	–	–
CN(C)NC(=S)Nc1cccc(C(F)(F)F)c1	5.62µM	–	1µM	–	–
COc1ccc(-c2cn3c(C)c(C(=O)N4CCCc5ccccc54)sc3n2)cc1	·	·	·	–	–

Screens (PubChem BioAssay)
